From ChEMBL document CHEMBL1157539, “Thousands of chemical starting points for antimalarial lead identification” (Nature, 2010) come the findings set out here.

As a reminder, the Inhibition is the percentage by which the read-out fell short of the control.

Assay type in all cases: functional
Assay [1] deals with Plasmodium falciparum. As to the kind of experiment: GSK_TCMDC: Inhibition of Plasmodium falciparum 3D7 in whole red blood cells, using parasite LDH activity as an index of growth. Test compounds present at 2uM.
Assay [2] has as its system Plasmodium falciparum. As to the kind of experiment: GSK_TCMDC: Inhibition of Plasmodium falciparum Dd2 in whole red blood cells, using parasite LDH activity as an index of growth. Test compounds present at 2uM.
A further assay concerns HepG2. As to the kind of experiment: GSK_TCMDC: Percent inhibition of human HepG2 cell line. Test compounds present at 10uM.

For `O=[N+]([O-])c1cccc(C=NNc2nc(=Nc3ccccc3)[nH]c(=Nc3ccccc3)[nH]2)c1`, the Inhibition came to 99% in the assay with Plasmodium falciparum [1], 55% in the assay on Plasmodium falciparum [2] and 10% with HepG2.
Taken in the same sequence, the figures for `Cc1cc2c(cc1C(F)(F)F)N(C(=O)Nc1cc(C(=O)NC3CCN(Cc4ccccc4)C3)cc(C(F)(F)F)c1)CC2.Cl` (stereo unspecified) were 100%, 97% and 22%.
Taken in the same sequence, the figures for `Cc1ccc(C)c(CC(=O)N2CCC(n3c(C)nc4ccc(F)cc43)CC2)c1` were 100%, 99% and 0%.
The matching figures for `Cc1cc(N[C@@H](Cc2ccccc2)C(=O)NC2CCCC2)nc(NCC2CCCCC2)n1.O=C(O)C(F)(F)F`: 100%, 96% and 18%.
With `COc1ccc(-c2cnc3[nH]cc(-c4ccc(C(=O)O)cc4)c3c2)cn1.O=C(O)C(F)(F)F`, the Inhibition was 95% with Plasmodium falciparum [1], 99% in the assay on Plasmodium falciparum [2] and 35% with HepG2.
For `COc1ccc(Nc2ncc3c(-c4ccc(NC(=O)c5cccc(C(F)(F)F)c5)cc4)c[nH]c3n2)cc1OC`, the Inhibition in the assay on Plasmodium falciparum [1] was determined as 89%; in the assay with Plasmodium falciparum [2], 30%; in the assay on HepG2, 26%.
`C#Cc1cccc(NC(=O)[C@H](CC2CCCCC2)Nc2ccc(C#N)c3ccccc23)c1.O=C(O)C(F)(F)F`: the Inhibition with Plasmodium falciparum [1] is given as 100%; in the assay with Plasmodium falciparum [2], 99%; in the assay on HepG2 it was 48%.
The matching figures for `O=C(c1ccc([N+](=O)[O-])o1)N1CCN(c2ccccc2)CC1`: 94%, 72% and 44%.
Taken in the same sequence, the figures for `CCc1cc(-c2onc(C)c2-c2cc3ccccc3o2)c(O)cc1OC` were 95%, 33% and 48%.
Consider `Cn1nc(-c2ccc(NC(=O)Nc3cc(C(F)(F)F)ccc3F)c(F)c2)c2cnc(NCCCN3CCOCC3)nc21.O=C(O)C(F)(F)F`, for which the values for the Inhibition in the assay with Plasmodium falciparum [1], with Plasmodium falciparum [2] and in the assay with HepG2 were 100%, 62% and 31%, respectively.
In the case of `CC(C)(C)N1CCC(N(Cc2ccc(-c3ccc(C(F)(F)F)cc3)cc2)C(=O)Cn2c(CCc3cccc(F)c3F)cc(=O)c3ccccc32)CC1.O=C(O)C(O)C(O)C(=O)O`, the Inhibition turned out to be 100% in the assay with Plasmodium falciparum [1], 97% with Plasmodium falciparum [2] and 100% in the assay on HepG2.
Turning to `CCN(CC)CCOC(=O)c1ccc(NC(=O)c2cc(-c3ccc(C)cc3)nc3ccccc23)cc1.Cl`, the Inhibition with Plasmodium falciparum [1] was 97%; in the assay on Plasmodium falciparum [2], 12%; with HepG2 it was 22%.
Taken in the same sequence, the figures for `CCCCOc1c(CCC)cc(Cc2cnc(N)nc2N)cc1CCC.Cl` were 97%, 0% and 27%.
The matching figures for `COc1ccc(C2N=C(N)N=C(N)N2c2ccc(Cl)cc2)cc1OC.Cl` (stereo unspecified): 85%, 4% and 4%.
The matching figures for `O=C(/C=C/c1ccc(Cl)c(Cl)c1)NCCCCCN1CCC(NC(=O)c2cc(Cl)ccc2F)CC1`: 92%, 32% and 48%.
As to `Cc1cc(O)c2c(c1)OC(C)(C)C=C2C1=CCN(Cc2ccccc2)CC1`, the figures for the Inhibition in the assay with Plasmodium falciparum [1], in the assay with Plasmodium falciparum [2] and in the assay with HepG2 were 96%, 1% and 0%, respectively.
Taken in the same sequence, the figures for `O=C(Nc1ccccc1Oc1ccccc1)NC1CCN(c2ccnc3cc(Cl)ccc23)C1.O=C(O)C(F)(F)F` (stereo unspecified) were 99%, 74% and 0%.
Taken in the same sequence, the figures for `O=C(NCCN1CCCC1)c1cccc(-c2ccc(-c3nc4cc(F)ccc4[nH]3)s2)c1` were 100%, 4% and 51%.
The matching figures for `Cl.OCCNc1nc(Nc2ccc(Cl)cc2)nc2ccccc12`: 100%, 99% and 30%.
For the molecule `COc1c(OC)c(OC)c2ccccc2c1CNCCCCCCNCc1c(OC)c(OC)c(OC)c2ccccc12.Cl`, the Inhibition amounted to 100% with Plasmodium falciparum [1], 71% in the assay with Plasmodium falciparum [2] and 99% with HepG2.
As to `COc1cccc(-c2cc(-c3ccc(NC(=O)c4ccccc4)cc3)c3c(N)ncnc3n2)c1`, the Inhibition is 99% with Plasmodium falciparum [1], 98% with Plasmodium falciparum [2] and 0% in the assay on HepG2.
With `CC(=O)Nc1nc(C(=O)Nc2cccc(-c3cccc(-c4nc5ccccc5[nH]4)c3)c2)cs1`, the Inhibition in the assay on Plasmodium falciparum [1] was 100%; with Plasmodium falciparum [2], 82%; with HepG2, 31%.
Taken in the same sequence, the figures for `COc1ccc(-c2ccc(NC(=O)c3ccc(C#N)cc3)cc2)cc1CN(C)CCO.O=C(O)C(F)(F)F` were 99%, 44% and 41%.
Taken in the same sequence, the figures for `CCOC(=O)c1ccc2[nH]c(-c3ccc(C(=O)NCc4ccc(C(C)(C)C)cc4)cc3)nc2c1` were 94%, 34% and 0%.
Taken in the same sequence, the figures for `Cc1cc(NC(=O)NCCN2CCC(NS(=O)(=O)c3ccccc3F)CC2)c2ccccc2n1` were 81%, 44% and 0%.
Take `CS(=O)(=O)c1ccc(CNCc2ccc(-c3ccc(-c4nc5cc(F)ccc5[nH]4)s3)cc2)cc1.O=C(O)C(F)(F)F`: the Inhibition in the assay on Plasmodium falciparum [1] was determined as 100%; in the assay on Plasmodium falciparum [2], 97%; in the assay on HepG2 it was 22%.
With `COc1ccc(NS(=O)(=O)c2ccccc2Br)cc1N1CCN(C)CC1.Cl`, the Inhibition with Plasmodium falciparum [1] amounted to 94%; in the assay on Plasmodium falciparum [2], 3%; with HepG2 it was 2%.
